Hit rate of the full screen: of about 340,000 compounds, about 240 (0.071%) were called active. Another 5% or so got no clear call; they are omitted. Calls follow the shape of the full dose curve. The list comes from a sample in which actives are over-represented; it also holds similar structures and randomly drawn compounds.
target: Snurportin-1 (Homo sapiens) + GTP-binding nuclear protein Ran (Homo sapiens) + Importin subunit beta-1 (Homo sapiens) (UniProt O95149+P62826+Q14974); test: qHTS Assay for Inhibitors of RanGTP induced Rango (Ran-regulated importin-beta cargo) - Importin beta complex dissociation; conditions: Biochemical FRET Rango-importin beta; series mostly up to 46.1 µM; activity change, negative = inhibition: at the top concentration; also: nearly all actives have a fitted effect of over 45% in size; as to activity change, negative = inhibition: % of control where 0% means no effect
From the text: NIH Molecular Libraries Probe Production Centers Network [MLPCN] NIH Chemical Genomics Center [NCGC] MLPCN Grant: R03 MH090808-01A1 Assay Submitter (PI): Petr Kalab NCGC Assay Overview: The small GTPase Ran regulates transport of macromolecules between the nucleus and the cytoplasm (nuclear transport) and has important functions in mitotic spindle assembly, nuclear envelope (NE) formation and nuclear pore complex (NPC) assembly. RanGTP gradient is thought to promote spindle assembly by providing a spatial clue to microtubule nucleation and Aurora A activation. Because the localized release and binding of importin alpha cargos relays this spatial clue to SAFs, inhibitors of the Rango - importin beta complex can then be used in further understanding their role in cell cycle specifically in mitosis progression. […] Activation of Aurora A has been linked to different types of cancer and a number of Aurora kinase inhibitors are being developed as potential canter therapeutics; therefore, identified inhibitors of this complex could be developed into potential anti-mitotic probes for cancer treatment. Purified recombinant proteins Rango - importin beta and RanGTP-RCC1 stock premixes were provided by the assay submitter. The assay used a fluorescence resonance energy transfer (FRET) Rango biosensor that contains the IBB of human snurportin 1 flanked by yellow fluorescent protein (EYFP) at the amino terminus and cerulean CFP10 at the carboxy terminus. […] RanGTP binding to the complex (in the presence of RCC1) releases the Rango from the complex. The flexibility of the IBB in the freed Rango allows the donor - acceptor fluorophores to interact, resulting in a high FRET signal. Inhibitors will therefore be identified based on the ability to interfere with the FRET signal increase. DMSO treated and no RanGTP-RCC1 (buffer only) wells were used as negative and positive controls respectively. FRET readings were obtained at two time points. FRET reading prior to importin beta addition (pre-read) were used flag potential compound interference; FRET reading after importin beta addition (post-read) were used to identify inhibitors.
NCGC Assay Protocol Summary: Two and a half uL/well of Rango- importin beta premix solution (0.1 uM Rango, 0.25 uM importin beta, 1x PBS, 1mM DTT, 0.02% Tween-20, 0.1% BSA final concentrations) was dispensed into 1536-well assay plates (Greiner, solid black medium-binding plates) with Aurora Discovery BioRAPTR Flying Reagent Dispenser (FRD; Beckton-Dickenson). Compound solution (23 nL) was transferred to the assay plate using Kalypsys pin tool equipped with a 1536-pin tool and incubated at room temperature for 5 min followed by a FRET pre-read using the PerkinElmer Envision plate reader. Two and a half uL/well of RanGTP-RCC1 premix solution (0.6 uM Ran, 2mM GTP, 0.2 uM RCC1, 1x PBS, 1mM DTT, 0.02% Tween-20, 0.1% BSA final concentrations) were then added and incubated at room temperature giving a final reaction volume of 5uL. After 45min FRET post-read was obtained via the Envision plate reader using the same optics and settings as the pre-read (CFP/YFP optimized dual optical module D450/D505; excitation mirror CFP 430/24 nm; and emission filters CFP 486/10 nm and YFP 530/10 nm).
Potency is read from the fitted curve at half-maximal effect.

| Compound | activity change, negative = inhibition | Potency |
| --- | --- | --- |
| COC(=O)c1ccc(CNC(=O)Cn2cc(C)c(=O)[nH]c2=O)cc1 | -5.5% (inactive) | – |
| Cn1c(N)cc(=O)n(C)c1=S | 7.4% (inactive) | – |
| CCC1([N+](=O)[O-])COC(c2ccc(C(C)C)cc2)OC1 (stereo unspecified) | 4.48% (inactive) | – |
| Cc1cc([N+](=O)[O-])c(=O)[nH]c1C | 0.254% (inactive) | – |
| CCN1C[C@@H]2[C@@H]3C(=O)N(C)C(=O)[C@@H]3[C@](C)(C1=O)N2C(=O)c1ccccc1 | -9.87% (inactive) | – |
| COC1=CC(=O)OC(c2ccc(OC)cc2)C1 (stereo unspecified) | -26.4% (inactive) | – |
| COc1cc2c(cc1OC)C(c1cccc([N+](=O)[O-])c1)=NCC2 | 4.37% (inactive) | – |
| C[C@]12CCC(=O)C=C1C=CC1C2CC[C@@]2(C)C1CC[C@@]21CCC(=O)O1 (stereo partly specified) | 1.93% (inactive) | – |
| O=C(c1ccc2c(c1)C(=O)N(Cc1ccncc1)C2=O)N1CCN(S(=O)(=O)c2ccc(OC(F)(F)F)cc2)CC1 | 17.2% (inactive) | – |
| CCC1(C)COC(c2ccc(OC)c(OC)c2)OC1 (stereo unspecified) | 1.83% (inactive) | – |
| Cn1c(-c2ccc(C(=O)c3ccccc3)s2)nc2ccccc21 | – | 8.2 µM [inconclusive] (active) |
| Cc1ccccc1N1CCN(C(=O)c2cccnc2)CC1 | -6.59% (inactive) | – |
| O=C1OCC2=C1C(c1ccc(Cl)cc1)c1cc3c(cc1O2)OCO3 (stereo unspecified) | 5.14% (inactive) | – |
| CCOC(=O)C1(C)NC(c2ccco2)C2C(=O)N(c3ccccc3)C(=O)C21 (stereo unspecified) | 1.12% (inactive) | – |
| NC(=O)c1ncn([C@@H]2O[C@H](CN=C3NS(=O)(=O)c4ccccc43)[C@@H](O)[C@H]2O)n1 | -11.1% (inactive) | – |
| NN=C(NN=Cc1ccccc1)c1ccccc1 | -0.281% (inactive) | – |
| Oc1c(CN2CCOCC2)ccc(CN2CCOCC2)c1O | -11.4% (inactive) | – |
| COc1ccc(C2NCCCC2c2ccccc2)cc1 (stereo unspecified) | 0.162% (inactive) | – |
| C/C(=N\Nc1ccccc1)c1cccs1 | -12.4% (inactive) | – |

| Compound | activity change, negative = inhibition | Potency |
| --- | --- | --- |
| c1ccc2c(c1)OC1OC2Oc2ccccc21 | 1.32% (inactive) | – |
| COc1cccc(/C=N/Nc2ccc(S(=O)(=O)Nc3ccccc3C(=O)O)cc2[N+](=O)[O-])c1O | 27.9% (inactive) | – |
| O=C(NN=Cc1ccc([N+](=O)[O-])cc1)C1CC1 | 0.979% (inactive) | – |
| O=C(CCC(=O)N1CCN(S(=O)(=O)c2ccc(Cl)cc2)CC1)NCc1cccc(C(F)(F)F)c1 | -1.43% (inactive) | – |
| NC(=O)C1CCN(C(=O)c2cc(S(=O)(=O)N3CCN(c4ccccc4)CC3)ccc2Cl)CC1 | 25.5% (inactive) | – |
| CCN1CCC(O)(/C=C/c2ccc(C)cc2)C(C(=O)/C=C/c2ccc(C)cc2)C1 (stereo unspecified) | -9.76% (inactive) | – |
| COCCNc1ncnc2c1nc1n2CCCC1 | 11.7% (inactive) | – |
| O=c1nc(NO)ccn1C1CCCO1 (stereo unspecified) | 0.851% (inactive) | – |
| COc1ccccc1N(CC(=O)Nc1c(C)n(C)n(-c2ccccc2)c1=O)S(=O)(=O)c1ccccc1 | 15.2% (inactive) | – |
| Cc1[nH]c(N)nc(=S)c1CCCNc1ccccc1 | 8.31% (inactive) | – |
| CCc1c(Nc2ccccc2C)nc(N)[nH]c1=O | -7.12% (inactive) | – |
| COc1ccc(NC(=O)/C(N=Nc2cccc(S(=O)(=O)Nc3ccc(SC(F)F)cc3)c2)=C(\C)O)cc1 | -19.4% (inactive) | – |
| O=C1OC(Cc2ccccc2)C(c2ccccc2)C1=O (stereo unspecified) | 2.72% (inactive) | – |
| CCN(CC(=O)Nc1c(F)cccc1F)C(=O)Cc1cccs1 | -2.49% (inactive) | – |
| O=C1C(Cl)=C(Oc2ccccc2)C(=O)c2ccccc21 | -0.449% (inactive) | – |
| O=C(NN=CC=Cc1ccccc1)C(O)C(O)C(=O)NN=CC=Cc1ccccc1 (stereo unspecified) | -0.0781% (inactive) | – |
| Cc1ccc(S(=O)(=O)N2CCN(C(=O)COC(=O)/C=C/c3cccc(Cl)c3)CC2)c(C)c1 | -18.9% (inactive) | – |
| O=C(Cc1ccc(Cl)cc1)c1ccccc1 | -16.1% (inactive) | – |
| COc1cc(O)c2c(=O)c3c(O)c(O)ccc3oc2c1OC | 0.328% (inactive) | – |

| Compound | activity change, negative = inhibition | Potency |
| --- | --- | --- |
| CN1C(c2ccc(F)cc2)=CS/C1=C(/C#N)c1nnc2n1-c1ccccc1SC2 | 0.615% (inactive) | – |
| OCCN1CCN(CCO)C1=S | -2.38% (inactive) | – |
| CC(C)(C)C(=O)Nc1cccc(-c2ccc[nH]2)n1 | -8.04% (inactive) | – |
| COC(=O)c1ccc(NCc2cc(O)ccc2O)cc1 | -7.48% (inactive) | – |
| c1ccc(C(=NNc2nc3ccccc3s2)c2ccccn2)cc1 | 2.54% (inactive) | – |
| CCOc1ccc(/C=C(/C#N)c2nnc(N3CCOCC3)n2-c2ccccc2)cc1OC | -6.71% (inactive) | – |
| C=CCOC(=O)N1CCC2CC1c1cc(-c3ccc(OC)cc3)ccc12 (stereo unspecified) | 8.87% (inactive) | – |
| COc1cccc(CC(=NO)c2cccc(OC)c2)c1 | -1.39% (inactive) | – |
| Cc1nn(-c2ccc(F)cc2)c(Cl)c1/C=C(/CCC(=O)O)c1nc2ccccc2s1 | -9.2% (inactive) | – |
| CC(C)c1cc(N=O)cc(C(C)C)c1O | 16.3% (inactive) | – |
| CC1=CC(=NNS(=O)(=O)c2ccc([N+](=O)[O-])cc2)CC(C)(C)C1 | -0.346% (inactive) | – |
| NC(CSC1(c2ccccc2)c2ccccc2-c2ccccc21)C(=O)O (stereo unspecified) | 2.22% (inactive) | – |
| C=CCN1C=C(C(=O)c2ccccc2)C(=O)CC1 | 1.6% (inactive) | – |
| CCOc1ccc(CCNC(=O)COC(=O)C2CCN(S(=O)(=O)c3ccccc3)CC2)cc1OCC | -1.16% (inactive) | – |
| CCNC(=S)NCC | 5.2% (inactive) | – |
| COc1ccc(NS(=O)(=O)c2ccc(N3CCOCC3)c(NC(=O)/C=C/C(=O)O)c2)cc1 | -3.29% (inactive) | – |
| C#CCOCCOCCOCCNc1nc(N2CCOCC2)nc(N2CCN(C(=O)[C@H](Cc3ccc(O)cc3)n3cc(CCO)nn3)CC2)n1 | 12.8% (inactive) | – |
| CN(O)C(=S)c1ccccc1 | 16.2% (inactive) | – |
